TMEM16A act: TMEM16A chloride channel activators or potentiators, primary screen, cell-based, HTS | HEK293 TMEM16A/YFP-H148Q/I152L, iodide quench fluorescence; active compounds read low | actives 0.3% (n = 340,000) | B-score at 10 µM | AID 623877, 2012;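 active means fluorescence-ratio B-score plate-corrected deviation score at least 3 library SD below zero, with starting fluorescence score within 5 deviations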;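 further: channel opened by trigger with iodide after compound preincubation; score built on the fluorescence ratio of max minus min over baseline; more negative score means more quench and so TMEM16A activation or potentiation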
Target sequence (Q8BHY3 whole entry, looked up): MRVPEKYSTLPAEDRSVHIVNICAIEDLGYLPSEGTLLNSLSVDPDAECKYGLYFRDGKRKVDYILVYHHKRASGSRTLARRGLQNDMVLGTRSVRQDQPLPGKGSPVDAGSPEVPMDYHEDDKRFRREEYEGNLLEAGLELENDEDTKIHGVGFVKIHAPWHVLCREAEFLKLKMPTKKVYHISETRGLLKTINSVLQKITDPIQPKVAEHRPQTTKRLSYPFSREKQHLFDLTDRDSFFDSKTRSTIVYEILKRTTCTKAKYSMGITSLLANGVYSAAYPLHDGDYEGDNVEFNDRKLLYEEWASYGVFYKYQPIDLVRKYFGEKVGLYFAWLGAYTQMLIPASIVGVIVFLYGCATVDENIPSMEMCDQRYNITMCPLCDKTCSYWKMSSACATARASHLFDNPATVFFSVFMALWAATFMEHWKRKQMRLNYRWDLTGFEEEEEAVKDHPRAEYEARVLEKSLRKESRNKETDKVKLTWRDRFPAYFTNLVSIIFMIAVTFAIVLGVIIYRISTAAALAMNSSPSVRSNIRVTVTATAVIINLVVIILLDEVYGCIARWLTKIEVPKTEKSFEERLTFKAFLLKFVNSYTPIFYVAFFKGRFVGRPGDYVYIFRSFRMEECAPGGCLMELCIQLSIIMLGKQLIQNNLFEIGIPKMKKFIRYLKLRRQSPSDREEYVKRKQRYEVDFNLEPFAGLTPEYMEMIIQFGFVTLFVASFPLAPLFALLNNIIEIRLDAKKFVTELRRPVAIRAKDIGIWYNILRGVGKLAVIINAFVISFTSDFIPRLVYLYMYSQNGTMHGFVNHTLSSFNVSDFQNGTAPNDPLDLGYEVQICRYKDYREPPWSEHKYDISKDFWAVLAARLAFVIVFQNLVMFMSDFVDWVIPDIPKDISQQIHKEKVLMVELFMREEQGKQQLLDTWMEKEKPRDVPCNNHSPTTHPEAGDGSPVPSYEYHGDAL
CHT allo act: CHT positive allosteric modulators, primary screen, cell-based, membrane potential dye, choline EC20; High affinity choline transporter 1 (Homo sapiens), Q9GZV3; CHT-expressing cells; active compounds read high; LV-AA mutant CHT in HEK293 cells; B-score at 10 µM; actives 0.49% (n = 310,000); AID 488977, 2010;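 active means initial fluorescence not abnormally high and integrated response B-score, plate-corrected, over 3 SD above library mean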
GPR7 antagonist: GPR7 receptor antagonists, primary screen, cell-based, fluorescence, single concentration. Neuropeptides B/W receptor type 1 (Homo sapiens), P48145. GPR7-expressing cells, fluorescence antagonist assay. actives 1.1% (n = 290,000). inhibition, % at 4.4 µM; in the data active means inhibition above about 16%, passing the limit was not always enough;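 further: cells stimulated with the agonist NPW; 0% = agonist with vehicle and 100% = vehicle without agonist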
Kir21 block: inhibitors of mouse Kir2.1 inward-rectifier potassium channel | actives 0.85% (n = 310,000) | B-score at 10 µM | HEK293-Kir2.1, FluxOR thallium flux fluorescence; active compounds read low;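 active means fluorescence ratio B-score at or below minus 3 SD of library scores, with starting-brightness B-score within 2 SD, cut at about -4.2 in these data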;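 further: channel flux triggered by added potassium and thallium sulfate stimulus; B-score of peak minus minimum fluorescence over baseline after thallium stimulus; more negative B-score means stronger Kir2.1 block with less thallium influx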
ANO1 block: TMEM16A chloride channel inhibitors, primary screen, cell-based, HTS; actives 1.2% (n = 310,000); Anoctamin-1 (Mus musculus), Q8BHY3; normalized B-score (activity score, 25-100; higher = stronger inhibition) at 10 µM; HEK293 TMEM16A/YFP iodide influx fluorescence, ionomycin; AID 588511, 2011;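 active means ratio plate-corrected score three or more library SD toward inhibition, starting fluorescence score within five deviations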;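 further: score derived from kinetic fluorescence span divided by baseline fluorescence per well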
CHT block: inhibitors of human choline transporter CHT; B-score at 10 µM; actives 0.86% (n = 310,000); CHT-expressing cells, membrane potential dye, choline response; active compounds read low; High affinity choline transporter 1 (Homo sapiens), Q9GZV3;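 active means B-score over 3 SD under the library average, and starting fluorescence ratio not unusually high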;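 further: choline stimulus applied at its EC90 after an EC20 pre-addition; B-score computed on integrated fluorescence ratio after choline addition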
CHT block conf: CHT inhibitors, confirmation, cell-based, membrane potential dye, duplicate; shares compounds with CHT block; CHT-expressing cells, choline membrane potential dye; LV-to-AA substituted CHT, HEK293 cells; CHT activity remaining % of control (active compounds read low), % at 10 µM; actives 70% (n = 2,400); AID 493221, 2011;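 active means choline transporter activity left, mean of duplicates at 10 µM, below buffer-only control mean minus 3 SD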;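 further: depolarization triggered by choline at its EC90 following an EC20 pre-addition; 0% = hemicholinium-3 full block and 100% = buffer-only control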
HEK293 MPD ctr: membrane potential effects in parental HEK293, counter-screen for CHT inhibitor project, cell-based, membrane potential dye | shares compounds with CHT block | choline response; active = decrease or increase beyond buffer ±3SD | membrane potential ratio readout (active if shifted either direction beyond buffer ±3SD; no single direction) at 10 µM | actives 4% (n = 2,400);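 further: parental cells lack the transporter so any hit is non-specific; ratio is peak minus trough fluorescence over baseline after EC90 choline challenge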
An asterisk follows results filed as active; i = inactive; x = not tested or not shown. An excerpt weighted towards active compounds, which were near 3.7% of everything screened.

SMILES | TMEM16A act | CHT allo act | GPR7 antagonist | Kir21 block | ANO1 block | CHT block | CHT block conf | HEK293 MPD ctr
CCN1C(=NCCc2ccccn2)N[C@@H](c2cccc(F)c2)C(C(=O)OC)=C1C | i | i | 3 | -1.6 | i | i | x | x
Cc1ccc(-c2nc3ncccc3o2)cc1NC(=O)c1ccccc1 | i | i | -10 | 0.35 | i | -6.7* | i | i
CN1CCCC(CC2Oc3ccccc3Sc3ccccc32)C1 (stereo not given) | i | i | 12 | -3.5 | i | -5.2* | 14%* | i
O=C(NNC(=S)NC1CCCCC1)c1ccccc1O | i | i | -8 | 0.29 | i | -5* | 53%* | i
COc1ccc(CN(CC2CCC(C(=O)O)CC2)C(=S)Nc2ccc(C)c(Cl)c2)cc1 (stereo not given) | i | i | -3 | -1.4 | i | i | x | x
Cc1cc(NCc2ccccc2)nc(N2CCOCC2)n1 | i | i | 2 | 1.3 | i | i | x | x
O=P(CCCO)(Cc1ccccc1)Cc1ccccc1 | i | i | 7 | 0.07 | i | i | x | x
CCc1nnc(NS(=O)(=O)c2ccc(NC(=O)/C=C/c3ccccc3Cl)cc2)s1 | i | i | -14 | 1.1 | i | -5.6* | 51%* | i
Cn1ccnc1C(=O)c1cc(SCC(=O)NC2CC2)nc2ccccc12 | i | i | -10 | -2.4 | i | i | x | x
CCCCN(CCCC)CCNC(=O)c1cn(CC)c2ccc(S(=O)(=O)N3CCc4ccccc4C3)cc2c1=O | i | i | 9 | -1 | i | -9.2* | 12%* | i
CCOC(=O)C1CCCN(C(=O)Cc2c(F)cccc2Cl)C1 (stereo not given) | i | i | -10 | 0.64 | i | -5.7* | 53%* | i
CC(=O)NS(=O)(=O)c1ccc(NC(=S)NC(=O)Cc2ccccc2)cc1 | i | i | -16 | -0.91 | i | -7.5* | i | i
Cc1ccc(N=C2NC(=O)CS2)cc1C | i | i | -21 | 1.3 | i | i | x | x
NS(=O)(=O)c1cccc(NC(=O)CSc2nnc(C3CC3)n2Cc2ccccc2)c1 | i | i | -3 | -0.76 | i | -5.9* | i | i
CC1CCN(S(=O)(=O)c2ccc3c(c2)N(CC(=O)NCCCN2CCCCC2C)C(=O)CS3)CC1 (stereo not given) | i | i | -10 | -1.6 | i | -5.5* | 44%* | i
Cc1c(NC(=O)N(C)c2ccccc2)c(=O)n(-c2ccccc2)n1C | i | i | -4 | 1.5 | i | i | x | x
CCCCn1c(N)c(N(CC(C)C)C(=O)C2CCN(C(=O)c3ccc(Cl)cc3)CC2)c(=O)[nH]c1=O | i | i | x | 2.1 | i | i | x | x
COc1ccc(Nc2nc3ccccc3n2C)cc1 | i | i | -2 | 1.4 | i | -6.5* | 53%* | i
Cc1cc(C)c(S(=O)(=O)N2CCCCC2CCNC(=O)C(=O)NCc2ccccn2)c(C)c1 (stereo not given) | i | i | x | -0.28 | i | i | x | x
COc1ccc(/C=C/C(=O)Oc2cc(O)cc(O)c2)cc1 | i | i | 6 | -0.67 | i | -6.6* | i | i
CCn1c(SCC(=O)N2CCCc3ccccc32)nc2ccccc2c1=O | i | i | -11 | -3 | i | -6.1* | i | i
CC1CCN(CC(=O)Nc2cccc(C(=O)Nc3cccc(C(F)(F)F)c3)c2)CC1 | i | i | -3 | -0.27 | i | -6.4* | 44%* | i
O=S(=O)(c1cccc(Br)c1)N1CCN(c2ncnc3scc(-c4ccccc4)c23)CC1 | i | x | x | x | x | x | x | x
N#CC1(NC(=O)CN2C(=O)NC(c3ccccc3)(c3ccccc3)C2=O)CCCC1 | i | x | x | x | x | x | x | x
O=C(C[C@@H]1C/C=C/CCCC(=O)O[C@H](c2ccccc2)CNC1=O)N[C@H](CO)Cc1ccccc1 | i | x | x | x | x | x | x | x
SMILES | TMEM16A act | CHT allo act | GPR7 antagonist | Kir21 block | ANO1 block | CHT block | CHT block conf | HEK293 MPD ctr
COc1ccc(NS(=O)(=O)c2ccc(NC(=O)c3ccccc3Br)cc2)nn1 | i | i | -1 | 0.09 | i | -8.5* | 19%* | i
Cc1cccc(N2CCN(C(=O)c3ccc(CNc4c(N5CCC(C)CC5)c(=O)c4=O)cc3)CC2C)c1 (stereo not given) | i | i | 0 | 2.3 | i | -5.4* | 70%* | i
O=C1/C(=C\c2ccccn2)SC(=S)N1c1ccc(S(=O)(=O)Nc2nccs2)cc1 | i | i | -1 | 0.58 | i | -7* | i | i
CCCCN(C)CCNC(=O)CN1C(=O)CSc2ccc(S(=O)(=O)N3CCCC3)cc21 | i | i | 7 | 0.14 | i | -5.7* | 58%* | i
COc1ccccc1-c1nnc(-c2ccc(C)cc2)o1 | i | i | x | -0.21 | i | i | x | x
COc1cc2c(cc1OC)CN(C(=O)CSc1ccccc1C)CC2 | i | x | x | x | x | x | x | x
Cn1nc(C(F)(F)F)c(-c2ccccc2)c1NC(=O)c1cccnc1 | i | i | -10 | 0.72 | i | -5.3* | 32%* | i
CCN1CCN(CCNC(=O)c2ccc3nc(-c4cccc(C)c4)c(-c4cccc(C)c4)nc3c2)CC1 | i | i | 25 | -1.6 | i | -8.7* | 36%* | i
O=C(CSc1ccc([N+](=O)[O-])cc1)Nc1ccccc1N1CCOCC1 | i | x | x | x | x | x | x | x
O=C(Nc1nc(-c2cccs2)c(C(=O)C(F)(F)F)s1)c1ccco1 | i | i | -9 | 1.9 | i | -5.2* | i | i
O=C(CCl)N(c1ccc(Cl)cc1)c1c[nH]c2ccccc12 | i | i | 6 | -4 | i | -5.9* | 56%* | i
CCOC(=O)c1cnc2c(C(F)(F)F)cccc2c1N1CCOCC1 | i | i | 1 | 0.92 | i | -5.8* | 52%* | i
O=C(CNC(=O)c1ccccc1)OCc1cc(=O)n2cc(Br)ccc2n1 | i | i | -2 | 0.14 | i | i | x | x
Cc1ccc2nc(-c3ccc(NC(=S)NC(=O)C(C)C)cc3)sc2c1 | i | i | -1 | -1.1 | i | i | x | x
O=C(Nc1ccc(S(=O)(=O)Nc2cnc3ccccc3n2)cc1)c1cc(F)c(F)cc1Cl | i | i | 2 | 1.8 | i | -6.6* | 27%* | i
CC(C)c1ccc(-c2nc3ccccc3s2)cc1 | i | i | -6 | -0.14 | i | -8.4* | i | i

Screening results deposited in PubChem by several laboratories.
